# Sa RN4220 lethal – growth inhibition of S. aureus RN4220, primary screen, OD600; 16 h; inhibition, % (test concentration not listed); hit rate 0.33% among 330,000; in the data active means inhibition above about 85%
# TcdB inh – TcdB glycohydrolase inhibitors, primary screen, biochemical, single point, plate reader | AID 652162, 2013 | TcdB glycohydrolase enzymatic assay | hit rate 0.24% among 350,000 | Toxin B (Clostridioides difficile), P18177 | inhibition, % at 9.99 µM; in the data active means inhibition above about 10%
# MazF activator – activators of E. coli MazEF toxin-antitoxin RNase, primary screen, biochemical, fluorescence, uHTS. Endoribonuclease toxin MazF (Escherichia coli (strain K12)), P0AE70. FAM/BHQ RNA-DNA oligo cleavage fluorescence, 5 h. activation, % at 20 µM. hit rate 0.32% among 350,000; in the data active means activation above about 50%
# Target sequence (P0AE70 whole entry, looked up): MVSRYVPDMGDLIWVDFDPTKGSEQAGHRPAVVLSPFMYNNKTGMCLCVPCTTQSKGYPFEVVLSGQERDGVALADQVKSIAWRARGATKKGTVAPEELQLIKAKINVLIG
# Sa ugtP lethal – growth inhibition of ugtP-null S. aureus, primary screen, RN4220 ugtP deletion, OD600; growth inhibition, % (no concentration beside the values); 16 h; hit rate 0.54% among 330,000; in the data active means growth inhibition above about 68%
# PfHsp40 rescue – rescue of yeast from PfHsp40 toxicity, primary screen, S. cerevisiae, ATP luminescence | S. cerevisiae expressing PfHsp40, growth rescue | growth rescue, % at 12.5 µM | hit rate 0.68% among 340,000; in the data active means growth rescue above about 28%, passing the limit was not always enough; inconclusive means no clear call, values can overlap the other calls;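 further: yeast W303a lacking pdr1 and pdr3 grown in galactose medium; growth measured after three days at 30 °C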
# Mtb hypoxia rep – PubChem AID 1159583; M. tuberculosis hypoxia-regulated fluorescent reporter, fluorescence; hit rate 0.1% among 300,000; fluorescence inhibition, % (no concentration beside the values); in the data active means fluorescence inhibition mostly above about 23%, no sharp cut-off; inactive means mostly below about 17%
# Numbers stand for hits; i = inactive; ? = inconclusive; nt = no result shown. Compounds with a hit are over-represented: about 1.3% of the library has one in this group of screens.
SMILES,Sa RN4220 lethal,TcdB inh,MazF activator,Sa ugtP lethal,PfHsp40 rescue,Mtb hypoxia rep
COc1ccc(C(=O)Nc2ccc(C(=O)OCC(=O)c3ccccc3)cc2)cc1,i,nt,i,i,i,nt
COc1ccc(CN2CCC3C=CCC(C(=O)N4CCOCC4)C3C2=O)cc1OC (configuration not stated),i,nt,nt,i,nt,i
COc1ccccc1-c1ccc(Nc2ccc(C(=O)N3CCOCC3)cc2)nn1,i,nt,i,i,i,nt
O=C(CSc1ccccn1)Nc1nonc1[N+](=O)[O-],i,i,i,86,i,nt
Cc1ccc(S(=O)(=O)c2cnc3cc(C)nn3c2N)cc1,i,i,i,i,32,i
COC(=O)c1ccc(C=NNC(=S)NC(C)C)cc1,i,nt,nt,i,nt,i
Cc1ccc(C(=O)Nc2ccc(O)cc2C(=O)O)cc1C,i,20,i,i,i,i
CCCCc1ccc(-c2ccc(Br)cc2)nc1,i,i,i,88,i,i
O=S(OCCN1CCOCC1)C(c1ccccc1)c1ccccc1 (configuration not stated),i,i,i,i,109,i
COc1ccc(OC)c(-n2c(O)c(/C=C3\C=Nc4ccccc43)c(=O)[nH]c2=O)c1,nt,i,i,nt,i,nt
CN1C(=O)C2(N=c3ccccc3=N2)c2ccccc21,nt,nt,i,nt,55,nt
CC1CCCCCCCCC(=O)OCCN(C(=O)OC(C)(C)C)C(C)CCCCCCCCC(=O)OCCN1C(=O)OC(C)(C)C (configuration not stated),i,nt,nt,i,nt,i
CCOC(=O)c1c(C)[nH]c(C)c1C(=O)COC(=O)/C=C/c1ccco1,i,10,i,i,i,i
O=C(c1cnccn1)N1CC2(C1)[C@@H](c1ccccc1)[C@@H](CO)N2C(=O)c1ccccc1,nt,i,nt,nt,nt,nt
C[C@@H]1CN([C@@H](C)CO)C(=O)c2cc(C#CC3CC3)cnc2O[C@@H]1CN(C)C(=O)Nc1ccc(F)cc1,nt,i,nt,nt,nt,nt
Cc1noc(C)c1NC(=O)N(C)C[C@H]1OCCCC[C@H](C)Oc2ccc(NC(=O)NC3CCCCC3)cc2C(=O)N([C@@H](C)CO)C[C@@H]1C,nt,i,nt,nt,nt,nt
COc1cc(/C=C(/NC(=O)c2ccccc2)C(=O)Nc2ccc(O)cc2)c([N+](=O)[O-])cc1OC,i,13.2,i,i,i,i
CC(=O)NC(c1ccc2ccccc2c1)c1ccc2cccnc2c1O (configuration not stated),nt,i,i,nt,85,nt
Brc1ccc(-c2cn3nc4c(nc3n2)CCCC4)cc1,i,nt,i,i,i,nt
CC(=O)N1CCN(c2ccc(OC[C@H]3CO[C@](Cn4ccnc4)(c4ccc(Cl)cc4Cl)O3)cc2)CC1,nt,i,i,nt,102,nt
Cc1cnc(C(=O)OCC(=O)Nc2ccc(OCc3ccccc3)cc2)cn1,i,13,i,i,i,i
CC(=O)Oc1c(C)c2c3c(c1OC(C)=O)[C@@H](C)CC[C@@H]3[C@@H](C)C[C@H]2C=C(C)C,i,i,i,86,i,i
O=C(Nc1ccccc1)c1nnsc1S(=O)c1ccc(Cl)cc1 (configuration not stated),100.3,nt,i,100.5,i,nt
O=C1CC(c2cccnc2)=NN1c1ccccc1,i,i,i,i,91,i
O=C(CCl)c1ccc2c(c1)CCN2C(=O)C1CCCCC1,98,i,i,99,i,i
SMILES,Sa RN4220 lethal,TcdB inh,MazF activator,Sa ugtP lethal,PfHsp40 rescue,Mtb hypoxia rep
CCOC(=O)C1C2COc3ccc(C)cc3C2N2C(=O)c3cc(F)ccc3NC(=O)[C@@]12C (some centres not stated),i,nt,nt,i,nt,i
Cc1ccccc1OCC(=O)Nn1c(COc2ccccc2)nc2ccccc2c1=O,110,nt,i,99,i,nt
Cc1ccc(C)c(N2CCN(S(=O)(=O)c3ccc4c(c3)NC(=O)CO4)CC2)c1,i,i,i,i,i,i
COC(=O)C(CCSC)NC(=O)Cn1ccc(NC(=O)OCc2ccccc2)nc1=O (configuration not stated),i,nt,nt,i,nt,i
COc1ccc(CCNC(=O)c2ccccc2)cc1,i,i,i,i,i,nt
O=c1cnn([C@@H]2O[C@H](CO)[C@@H](O)[C@H]2O)c(=O)[nH]1,nt,nt,i,nt,61,nt
CC(C)CC(=O)/C(=C/c1ccc(N(C)C)cc1)n1cncn1,i,i,i,i,i,i
Cc1ccccc1NC1=C/C(=N\S(=O)(=O)c2cccs2)c2ccccc2C1=O,99,nt,i,88,i,i
COC(=O)[C@@]1(Cc2ccc(F)cc2)C2c3cc(C(=O)N(C)C)n(CCc4ccc(OC)c(Br)c4)c3CC2CN1C(=O)c1ccccc1 (some centres not stated),i,nt,nt,i,nt,i
Cc1ccc(S(=O)(=O)N(CCCO)CC(O)CON=C2c3ccccc3-c3ccccc32)cc1 (configuration not stated),i,i,i,i,29,i
NC(=O)NNC1=Nc2cccc3cccc1c23,i,i,i,i,i,i
CN(C)Cc1c(C(C)(C)O)[nH]c2ccc(C(F)(F)F)cc12,i,i,i,i,i,i
CC(=O)c1ccc(Nc2ccc(-c3ccccc3F)nn2)cc1,nt,10,i,nt,i,nt
CN(C)CCNc1ccc(CO)c2sc3ccc(O)cc3c(=O)c12,nt,25,i,nt,i,nt
c1ccc(C2OC3c4cccc5cccc(c45)C3N2c2ccccc2)cc1 (configuration not stated),i,nt,i,84,i,i
C[C@@H]1CN([C@@H](C)CO)C(=O)c2cc(NC(=O)Nc3ccccc3)ccc2O[C@@H](C)CCCCO[C@H]1CN(C)S(=O)(=O)c1cn(C)cn1,nt,i,nt,nt,nt,nt
CCN(CC)S(=O)(=O)c1ccc(NC(=S)NC(=O)C(C)C)cc1,i,i,i,i,i,i
CN(C)c1ccc2nc3ccc(=[N+](C)C)cc-3sc2c1,i,i,i,i,i,99
O=C(CC(SCCO)c1ccc([N+](=O)[O-])cc1)c1ccco1 (configuration not stated),i,i,i,i,i,i
NNC(=O)CNC(=O)Nc1n[nH]c(=S)s1,nt,10,nt,nt,nt,nt
N#C/C(=C/c1ccc(-c2ccccc2[N+](=O)[O-])o1)C(N)=O,i,i,54,i,i,i
CCCCCCSc1nsc(NC(=O)CC(C)C)n1,i,i,i,i,i,i
O=C(Oc1ccccc1)c1cc2ccccc2o1,i,nt,i,101,i,i
COC(=O)NN=Cc1cc(C)n(-c2cccc3ccccc23)c1C,i,nt,nt,i,nt,i
N#CC(C#N)=C(Nc1ccc(F)cc1)SCc1cccc(Br)c1,100,i,i,96,i,i
NC(=O)c1nc(C2CCCCC2)nc2c1[nH]c(=O)n2-c1ccc(F)cc1,i,i,86,i,i,i
Cc1cccc(NC(=O)CSc2ccc(-c3ccccn3)nn2)c1C,i,i,i,i,200,i
